Measured values from PubChem BioAssay (NCI).
Compounds without any hit were thinned out: in the full panel of roughly 83,000, 20% have a hit.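 Testing used 96-well plates and a 48-hour single-concentration exposure. Example: -40 means 40% of the starting cells died.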 Active and inactive are the calls of the source. The calls were made as follows: active = growth percent below 10; inactive = the rest.

Tests used:
Assay in all cases: NCI-60 one-dose screen, 48 h (100 = growth as untreated, 0 = no growth, -100 = all killed)
Settings in all cases: 10 µM unless noted
SN12C renal = test system: SN12C renal
UO-31 renal = test system: UO-31 renal
TK-10 renal = test system: TK-10 renal
ACHN renal = test system: ACHN renal
CAKI-1 renal = test system: CAKI-1 renal
A498 renal = test system: A498 renal
CCRF-CEM leukemia = test system: CCRF-CEM leukemia
MOLT-4 leukemia = test system: MOLT-4 leukemia
SR leukemia = test system: SR leukemia
RPMI-8226 leukemia = test system: RPMI-8226 leukemia
OVCAR-8 ovarian = test system: OVCAR-8 ovarian
OVCAR-5 ovarian = test system: OVCAR-5 ovarian
OVCAR-4 ovarian = test system: OVCAR-4 ovarian
SK-OV-3 ovarian = test system: SK-OV-3 ovarian
IGROV1 ovarian = test system: IGROV1 ovarian
OVCAR-3 ovarian = test system: OVCAR-3 ovarian
HS 578T breast = test system: HS 578T breast
NCI/ADR-RES ovarian = test system: NCI/ADR-RES ovarian
T-47D breast = test system: T-47D breast

Measured: growth

c1cnc2n[nH]c(Nc3ncnc4c3sc3ncccc34)c2c1
inactive: SN12C renal 99.7% | UO-31 renal 98.5% | TK-10 renal 103% | ACHN renal 97.8% | CAKI-1 renal 104% | A498 renal 91.3% | CCRF-CEM leukemia 88.6% | MOLT-4 leukemia 97.9% | SR leukemia 101% | RPMI-8226 leukemia 88.1% | OVCAR-8 ovarian 96.8% | OVCAR-5 ovarian 93.2% | OVCAR-4 ovarian 102% | SK-OV-3 ovarian 102% | IGROV1 ovarian 109% | OVCAR-3 ovarian 111% | HS 578T breast 117% | NCI/ADR-RES ovarian 104% | T-47D breast 93.5%

CCN1C[C@@H](C)n2c(c(O)c3c(=O)n(Cc4ccc(F)c(Cl)c4)nc(C(=O)NC)c32)C1=O
inactive: UO-31 renal 11% | TK-10 renal 31.6% | ACHN renal 13.7% | CAKI-1 renal 15.9% | CCRF-CEM leukemia 40.4% | MOLT-4 leukemia 21.6% | RPMI-8226 leukemia 19.4% | OVCAR-8 ovarian 22% | OVCAR-5 ovarian 88.6% | OVCAR-4 ovarian 80.2% | SK-OV-3 ovarian 43.5% | IGROV1 ovarian 28.7% | HS 578T breast 16.7% | NCI/ADR-RES ovarian 15.3% | T-47D breast 27%
active: SN12C renal 9.18% | A498 renal -7.58% | SR leukemia 2.73%

C[C@]12CC[C@@H]3c4ccc(O)c([N+](=O)[O-])c4CC[C@H]3[C@@H]1CC[C@@H]2NS(=O)(=O)c1cccc(Br)c1
inactive: SN12C renal 21.4% | TK-10 renal 42.8% | ACHN renal 24.4% | CAKI-1 renal 17.8% | A498 renal 54.2% | MOLT-4 leukemia 18.2% | RPMI-8226 leukemia 10.7% | OVCAR-8 ovarian 40% | OVCAR-5 ovarian 88.2% | OVCAR-4 ovarian 40.4% | SK-OV-3 ovarian 80.3% | IGROV1 ovarian 34.8% | OVCAR-3 ovarian 28.5% | HS 578T breast 62.5% | NCI/ADR-RES ovarian 26.8% | T-47D breast 24.6%
active: UO-31 renal 3.61% | SR leukemia -12.1%

Cc1ccc2c(c1)O/C(=C\c1ccc([N+](=O)[O-])o1)C2=O
inactive: SN12C renal 34.7% | CAKI-1 renal 36.8% | A498 renal 122% | SR leukemia 10.6% | OVCAR-5 ovarian 71.6% | SK-OV-3 ovarian 91.1% | HS 578T breast 106% | NCI/ADR-RES ovarian 78.5% | T-47D breast 41.4%
active: UO-31 renal -21.6% | TK-10 renal -32.7% | ACHN renal 1.36% | CCRF-CEM leukemia -32.4% | RPMI-8226 leukemia -34.4% | OVCAR-8 ovarian -4.7% | OVCAR-4 ovarian 5.62% | IGROV1 ovarian -17.3% | OVCAR-3 ovarian -15%

COc1ccc(Nc2ccnc(NCCCNc3ccnc4cc(Cl)ccc34)n2)cc1
inactive: IGROV1 ovarian 21.7% | NCI/ADR-RES ovarian 35.4%
active: SN12C renal -21.5% | UO-31 renal -71.8% | TK-10 renal -72.3% | ACHN renal -96.8% | CAKI-1 renal -40.3% | A498 renal -7.79% | CCRF-CEM leukemia -19.3% | MOLT-4 leukemia -21.1% | RPMI-8226 leukemia -60.5% | OVCAR-8 ovarian 5.52% | OVCAR-5 ovarian -19.9% | SK-OV-3 ovarian -5.22% | OVCAR-3 ovarian -84.5% | HS 578T breast -52.2% | T-47D breast -51.8%

COc1ccc(-c2cnnn2-c2cc(OC)c3c(c2)OCO3)cc1
active: CCRF-CEM leukemia 0.869% | MOLT-4 leukemia 4.11% | SR leukemia -30.4% | RPMI-8226 leukemia 9.18% | SK-OV-3 ovarian -1.59% | OVCAR-3 ovarian -37.5% | HS 578T breast 5.54%
inactive: SN12C renal 36.8% | UO-31 renal 50% | TK-10 renal 40% | ACHN renal 38.8% | CAKI-1 renal 29.6% | OVCAR-8 ovarian 13.1% | OVCAR-5 ovarian 45.1% | IGROV1 ovarian 17.9% | NCI/ADR-RES ovarian 12.1% | T-47D breast 50.3%

O=C(Nc1cccc(C(F)(F)F)c1)Nc1ccc(OCc2nnc(-c3ccc(Cl)cc3)o2)c(F)c1
inactive: SN12C renal 77.3% | UO-31 renal 73.9% | TK-10 renal 81.3% | ACHN renal 51.2% | CAKI-1 renal 80.1% | A498 renal 79% | CCRF-CEM leukemia 60.8% | MOLT-4 leukemia 66.7% | SR leukemia 66.3% | RPMI-8226 leukemia 41.3% | OVCAR-8 ovarian 58.2% | OVCAR-5 ovarian 75.9% | OVCAR-4 ovarian 75% | SK-OV-3 ovarian 79.5% | IGROV1 ovarian 90% | OVCAR-3 ovarian 85.8% | HS 578T breast 91.7% | NCI/ADR-RES ovarian 73.1% | T-47D breast 61.6%

Cc1ccc2c(c1)C(=O)/C(=C/c1ncc([N+](=O)[O-])n1C)O2
inactive: A498 renal 76.4% | SR leukemia 11% | OVCAR-4 ovarian 21.8% | T-47D breast 90.3%
active: SN12C renal -15.3% | UO-31 renal -39.7% | TK-10 renal -29.8% | ACHN renal 5.3% | CAKI-1 renal -32.1% | CCRF-CEM leukemia 0.686% | MOLT-4 leukemia -2.13% | RPMI-8226 leukemia -12.4% | OVCAR-8 ovarian -30.8% | SK-OV-3 ovarian 0.948% | IGROV1 ovarian -26.5% | OVCAR-3 ovarian -46.9% | HS 578T breast -10.2% | NCI/ADR-RES ovarian -3.98%

C/C(=C\CCc1ccsc1)CC/C=C(\C)CCCN1CCN(CCO)CC1
active: MOLT-4 leukemia 2.14% | SR leukemia -29.1% | RPMI-8226 leukemia -18.9%
inactive: SN12C renal 55.2% | UO-31 renal 62.1% | TK-10 renal 40% | ACHN renal 50.6% | CAKI-1 renal 77.6% | A498 renal 39.2% | CCRF-CEM leukemia 24.1% | OVCAR-8 ovarian 59.3% | OVCAR-5 ovarian 71.8% | OVCAR-4 ovarian 41.9% | SK-OV-3 ovarian 77.4% | IGROV1 ovarian 52.8% | OVCAR-3 ovarian 64.6% | HS 578T breast 49.5% | NCI/ADR-RES ovarian 56.3% | T-47D breast 36.2%

CN(C)c1nc(N)nc(Cn2c(-c3nonc3N)nc3ccccc32)n1
inactive: SN12C renal 95.3% | UO-31 renal 65.2% | TK-10 renal 107% | ACHN renal 88.3% | CAKI-1 renal 77.9% | A498 renal 82.5% | CCRF-CEM leukemia 78.9% | MOLT-4 leukemia 90.8% | RPMI-8226 leukemia 87.9% | OVCAR-8 ovarian 91.9% | OVCAR-5 ovarian 90.6% | OVCAR-4 ovarian 87.8% | SK-OV-3 ovarian 88.8% | IGROV1 ovarian 95.7% | HS 578T breast 77.4% | NCI/ADR-RES ovarian 73.6% | T-47D breast 89.7%

Clc1ncn[nH]1
inactive: SN12C renal 103% | UO-31 renal 89.9% | TK-10 renal 93.8% | ACHN renal 98.3% | CAKI-1 renal 92.5% | A498 renal 106% | CCRF-CEM leukemia 103% | MOLT-4 leukemia 105% | SR leukemia 94% | RPMI-8226 leukemia 102% | OVCAR-8 ovarian 92% | OVCAR-5 ovarian 107% | OVCAR-4 ovarian 100% | SK-OV-3 ovarian 96.3% | IGROV1 ovarian 105% | OVCAR-3 ovarian 105% | HS 578T breast 106% | NCI/ADR-RES ovarian 106% | T-47D breast 99.5%

CSc1nnc(C2=CC(=O)c3ccccc3C2=O)n1-c1ccccc1
inactive: SN12C renal 104% | UO-31 renal 67.6% | TK-10 renal 121% | ACHN renal 74.9% | CAKI-1 renal 88.5% | A498 renal 99.4% | CCRF-CEM leukemia 36.8% | MOLT-4 leukemia 68.9% | RPMI-8226 leukemia 72.2% | OVCAR-8 ovarian 94.6% | OVCAR-5 ovarian 113% | OVCAR-4 ovarian 99.2% | SK-OV-3 ovarian 93.7% | IGROV1 ovarian 80.4% | OVCAR-3 ovarian 91.6% | HS 578T breast 112% | NCI/ADR-RES ovarian 98% | T-47D breast 78.4%

O=C1C(Cl)=C(N=Nc2c(Cl)c(O)c3ccccc3c2O)C(=O)c2ccccc21
inactive: SN12C renal 71.8% | UO-31 renal 70.4% | TK-10 renal 116% | ACHN renal 77% | CAKI-1 renal 88.9% | A498 renal 63.6% | CCRF-CEM leukemia 43.5% | MOLT-4 leukemia 62.1% | SR leukemia 34.9% | RPMI-8226 leukemia 69.2% | OVCAR-8 ovarian 79.1% | OVCAR-5 ovarian 121% | OVCAR-4 ovarian 72.3% | SK-OV-3 ovarian 89.8% | IGROV1 ovarian 60.1% | OVCAR-3 ovarian 24.3% | HS 578T breast 55.3% | NCI/ADR-RES ovarian 73.8% | T-47D breast 66.9%

c1ccc(-c2nnc(Nc3nnc(-c4ccccc4)s3)s2)cc1
inactive: SN12C renal 102% | UO-31 renal 82.5% | TK-10 renal 142% | ACHN renal 96% | CAKI-1 renal 87.9% | A498 renal 92.1% | CCRF-CEM leukemia 95.5% | MOLT-4 leukemia 102% | SR leukemia 97.4% | RPMI-8226 leukemia 87.8% | OVCAR-8 ovarian 103% | OVCAR-5 ovarian 100% | SK-OV-3 ovarian 96.8% | IGROV1 ovarian 86.7% | OVCAR-3 ovarian 105% | HS 578T breast 100% | NCI/ADR-RES ovarian 118% | T-47D breast 93.8%

CCC(C)CC(C)C(=O)c1c(O)ccn(O)c1=O (centres undefined)
inactive: SN12C renal 21.2% | TK-10 renal 83.7% | ACHN renal 16.6% | CAKI-1 renal 40.3% | A498 renal 115% | CCRF-CEM leukemia 15.8% | SR leukemia 22.9% | RPMI-8226 leukemia 11.7% | OVCAR-8 ovarian 17.8% | OVCAR-4 ovarian 30.3% | SK-OV-3 ovarian 65.3% | IGROV1 ovarian 24.2% | OVCAR-3 ovarian 19% | HS 578T breast 62% | T-47D breast 35.5%
active: UO-31 renal 6.43% | MOLT-4 leukemia 9.61% | NCI/ADR-RES ovarian 4.73%

S=C1SCN(Cc2ccccc2)CN1Cc1ccco1
inactive: SN12C renal 93.5% | UO-31 renal 78.6% | TK-10 renal 28.7% | ACHN renal 107% | CAKI-1 renal 96.7% | A498 renal 99% | CCRF-CEM leukemia 10.8% | MOLT-4 leukemia 51.6% | SR leukemia 22% | RPMI-8226 leukemia 37.5% | OVCAR-8 ovarian 89.1% | OVCAR-5 ovarian 120% | OVCAR-4 ovarian 99.9% | SK-OV-3 ovarian 96.2% | IGROV1 ovarian 84.4% | OVCAR-3 ovarian 75.3% | HS 578T breast 109% | NCI/ADR-RES ovarian 99.2% | T-47D breast 59.3%

CCOc1nc(-c2ccccc2)cc2c(O)c(C(=O)n3nc(C)cc3C)[nH]c(=O)c12
inactive: SN12C renal 101% | UO-31 renal 96% | TK-10 renal 108% | ACHN renal 100% | CAKI-1 renal 119% | A498 renal 101% | CCRF-CEM leukemia 96.5% | MOLT-4 leukemia 99% | RPMI-8226 leukemia 103% | OVCAR-8 ovarian 101% | OVCAR-5 ovarian 106% | OVCAR-4 ovarian 100% | SK-OV-3 ovarian 102% | IGROV1 ovarian 97.4% | OVCAR-3 ovarian 112% | HS 578T breast 115% | NCI/ADR-RES ovarian 111% | T-47D breast 107%
